Assay outcomes: PubChem, National Center for Advancing Translational Sciences (NCATS)
Only some compounds are listed: those with a hit (about 2.6% of all), similar ones and a draw of the others.
Cruzain inh Det = inhibitors of Trypanosoma cruzi cruzain with detergent; P25779; purified cruzain, Z-FR-AMC fluorescence, 0.01% Triton; Potency, µM, hits mostly inhibitors; 0.43% of 200,000 active; AID 1478; note: nearly all actives have a fitted effect of over 40% in size
Target sequence (P25779 123-467 limits assumed): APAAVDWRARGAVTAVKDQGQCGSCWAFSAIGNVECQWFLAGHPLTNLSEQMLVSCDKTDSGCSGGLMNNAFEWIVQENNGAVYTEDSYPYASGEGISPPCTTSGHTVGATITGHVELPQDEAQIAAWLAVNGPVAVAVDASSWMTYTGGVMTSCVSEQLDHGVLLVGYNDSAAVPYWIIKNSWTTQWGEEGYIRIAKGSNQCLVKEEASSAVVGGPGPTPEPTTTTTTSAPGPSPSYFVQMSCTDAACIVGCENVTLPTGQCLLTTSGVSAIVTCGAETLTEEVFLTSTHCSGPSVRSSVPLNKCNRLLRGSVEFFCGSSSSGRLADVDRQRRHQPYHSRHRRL
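Purified cruzain (1.5 nM final) was preincubated with compounds for 15 min at room temperature in 100 mM sodium acetate pH 5.5, 5 mM DTT, 0.01% Triton X-100. Reaction started with 2 uM Z-FR-AMC; AMC fluorescence change over 60 s gave activity.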
Cruzain inh noDet = blocks cruzain activity in detergent-free assay; P25779; purified cruzain, Z-FR-AMC fluorescence, no detergent; Potency, µM, hits mostly inhibitors; 2.3% of 200,000 active; note: nearly all actives have a fitted effect of over 40% in size
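Purified cruzain at 1.5 nM, pre-incubated 15 min with compound at room temperature in 100 mM sodium acetate pH 5.5, 5 mM DTT, 0.00005% Triton X-100. Reaction started with 2 uM Z-FR-AMC; AMC fluorescence increase over 60 s gives rate.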
Hits are given with their value; n = inactive; u = inconclusive. Calls come from the whole dose curve; as a rule, active = well fitted curve in the direction sought with a large enough effect; inconclusive = small, poorly fitted or top-dose-only effect, or another doubt; inactive = no such curve, though single readings can be large; an effect the other way counts as inactive or inconclusive.

SMILES | Cruzain inh Det | Cruzain inh noDet
Cc1ccccc1Cn1c(SCc2ccc(C(=O)NC3CCCC3)cc2)nc2ccncc21 | n | n
Cc1cccc2cc(CN(Cc3cccs3)Cc3nnnn3Cc3ccccc3)c(=O)[nH]c12 | n | n
Cc1ccsc1CCN1C(=O)N(c2ccc(F)cc2)C(=O)C1CC(=O)Nc1ccccc1 (stereo not given) | n | n
COc1ccc(/C=N/N(C(C)=O)c2nc(-c3ccc(C)cc3)cs2)cc1 | n | n
O=C(Nc1ncc(Cc2cccc(Cl)c2Cl)s1)c1ccc([N+](=O)[O-])cc1 | n | n
Cc1nn(C)c(C)c1CNC(=O)c1cc2n(n1)C(C(F)(F)F)CC(c1cccs1)N2 (stereo not given) | n | u
O=C(N/N=C/c1cc(Br)ccc1O)C(c1ccncc1)N1CCOCC1 (stereo not given) | n | n
O=[N+]([O-])c1cccc(/C=N/Nc2nc(N3CCOCC3)nc(N3CCOCC3)n2)c1 | n | n
O=C(Nc1nnc(C2CC2)s1)c1ccc(Cl)c(S(=O)(=O)N2CCc3ccccc3C2)c1 | n | 25µM
COc1cccc(NC(=S)NCCC(c2ccccc2)c2ccccc2)c1 | n | n
COc1ccc(-n2c(=O)cc(N3CCCCCC3)[nH]c2=O)cc1 | n | n
CCS(=O)(=O)n1nc(-c2ccc(Cl)cc2)nc1SCc1ccccc1 | n | n
Cc1nc(C)c(CCNC(=O)c2cccc(Cl)c2)s1 | u | n
CCN(CC)S(=O)(=O)c1ccc2c(c1)c(=O)c(C(=O)N1CCN(c3ccccc3OC)CC1)cn2C | n | u
Cc1ccc(C)c(-c2nc3ccc(N)cc3[nH]2)c1 | n | u
O=C(COC(=O)CCCN1C(=O)c2cccc3cccc(c23)C1=O)Nc1cccc(C(F)(F)F)c1 | n | n
COc1cc(CNC(=O)c2ccc(NC(=O)N3CCCCc4ccccc43)cc2)cc(OC)c1OC | n | u
CC(=O)C1(C)CC2(CC(C)(C)OC2=O)C(=O)O1 (stereo not given) | n | n
Cc1nc(-n2nc(C)c(CCC(C)C)c2C)sc1C(=O)Nc1cccc(Cl)c1 | n | n
CC1(C)CC(=O)C(Sc2nnc(-c3ccc(NS(C)(=O)=O)cc3)n2Cc2ccco2)C(=O)C1 | n | n
COc1ccc(CNc2nc(-c3ccoc3)nc3ccccc23)c(OC)c1 | n | 16µM
CCOC(=O)c1c(NC(=O)c2cc3n(n2)C(C(F)(F)F)CC(c2cccs2)N3)sc(C)c1C (stereo not given) | n | 6.3µM
CN1CCN(c2nc(C#N)cc(-c3ccccc3)n2)CC1 | n | u
Cc1ccc(NC(=S)NNC(=O)c2nn(C)cc2Cl)cc1 | n | n
C=CCSc1nc2sc(-c3ccccc3)cc2c(=O)n1N | n | 32µM
SMILES | Cruzain inh Det | Cruzain inh noDet
CN(Cc1c(O)ccc2c1oc(=O)c1ccccc12)C1CCCCC1 | n | n
Cc1ccccc1N1CCN(C2=NC(=O)/C(=C\c3cccs3)S2)CC1 | n | u
CSc1nccc(-c2cc(Cl)sc2Cl)n1 | n | n
N#Cc1cccc(NC(=O)N2CC[C@@]3(CCCN(C(=O)c4ccncc4)C3)C2)c1 | n | n
O=C(NNC1=C(C(=O)C(F)(F)F)CCC1)c1ccccc1Cl | n | n
Cn1c(=O)n(C)c2cc(CN3C(=O)OC(C)(C)C3(C)O)ccc21 (stereo not given) | n | n
O=C(Nc1ccc(Br)cc1)c1nn(C23CC4CC(CC(C4)C2)C3)cc1Br | n | 25.1µM
c1ccc(CNc2nc(-c3ccoc3)nc3ccccc23)cc1 | n | 25µM
Cc1ccc(C(=O)NC(=S)Nc2ccccc2N2CCCC2)cc1[N+](=O)[O-] | n | n
CCc1ccc(-c2nc(NC(=O)c3ccc(OCC(=O)Nc4ccc(F)cc4)c(OC)c3)sc2C)cc1 | n | 4µM
COc1ccc(Nc2cc(C(=O)NCCCN3CCN(c4ccccc4F)CC3)c3ccccc3n2)c(OC)c1 | n | n
C/C(CCc1ccc2c(c1)OCO2)=N\N=C(/N)SC1CC(=O)N(c2ccccc2F)C1=O (stereo not given) | n | 16µM
Cc1cc(NS(=O)(=O)c2ccc(NC(=O)c3ccccc3F)cc2)nc(C)n1 | n | n
Cc1[nH]c2ccccc2c1C(=O)CSc1nc2cc(S(=O)(=O)N3CCCCC3)ccc2o1 | n | 25µM
Cc1cccc(C)c1NC(=O)c1cc(S(=O)(=O)N2CCCc3ccccc32)ccc1F | n | u
CCOC(=O)c1c(-c2ccc(C)cc2)csc1NC(=O)C1CC=CCC1C(=O)O (stereo not given) | n | u
CCOc1ccc(C(=O)Nc2cc(-c3ccccc3)no2)cc1 | n | 20µM
Cc1ccc2[nH]c(=O)c(CN(Cc3ccc4c(c3)OCO4)Cc3nnnn3Cc3ccco3)cc2c1 | n | n
Cc1ccc(O)c(C=Nc2ccc3[nH]ncc3c2)c1 | u | n
O=C(c1ccc(Cl)cc1)[C@@H]1[C@@H]2C(=O)N(c3cccc4ccccc34)C(=O)[C@@H]2C2c3ccccc3C=NN21 (stereo not given in full) | n | 25µM
O=[N+]([O-])c1ccc(/C=N\N2CCN(c3ccc(Cl)cc3)CC2)cc1 | n | 16µM
CC(=O)N(CC(C)(C)CC=C(C)C)c1ccccc1 | n | n
Cc1ccccc1CN1C(=O)c2ccccc2Sc2ccc(C(=O)NCc3ccccc3)cc21 | n | 31.6µM
N/C(CN1CCCC1=O)=N\OC(=O)c1ccc(Cl)c(Cl)c1 | n | n
O=C(Cn1c(=O)n(Cc2ccc3c(c2)OCO3)c(=O)c2ccccc21)N1CCCc2ccccc21 | n | 31.6µM
SMILES | Cruzain inh Det | Cruzain inh noDet
Cc1ccc(CCNC(=O)C23CN(Cc4ccccc4)CC2C(c2ccc([N+](=O)[O-])cc2)=NO3)cc1 (stereo not given) | n | n
CCc1ccc(NCc2cc3ccc(OC)cc3n(CC(=O)Nc3c(C)cc(C)cc3C)c2=O)cc1 | n | n
COc1ccc(CC(=O)NCc2ccc3c(c2)CCN3C(C)=O)cc1OC | n | n
Cc1cc(C(=O)CSc2nc3ccccc3n2CCC#N)c(C)n1Cc1cccs1 | n | 15.8µM
CCOC(=O)c1cc2c(=O)n3ccccc3nc2n(CCCOC)c1=NC(C)=O | 32µM | u
O=C(Cn1c(=O)n(Cc2nc(-c3ccccc3)no2)c(=O)c2cc3c(cc21)OCO3)Nc1ccc(Cl)cc1 | n | 10µM
CCN(c1ccccc1)c1cc(C)nc2nc(C)nn12 | n | n
COc1ccc(CNC(=O)c2ccc3c(c2)NC(=O)C(CS(=O)(=O)Cc2ccccc2Cl)N3)cc1 (stereo not given) | n | n
O=C(Cc1c[nH]c2ccccc12)Nc1nc2ccccc2[nH]1 | n | 25µM
O=C(Nc1cccc(F)c1)C1CC(=O)N(c2ccc(Br)cc2)C1 (stereo not given) | n | n
CCOc1ccc(-n2cc(-c3ccccc3)c3c(Nc4cccc(F)c4)ncnc32)cc1 | n | n
Cc1cc2cc(CNS(=O)(=O)c3ccc4ccccc4c3)ccc2n1C | n | 25.1µM
Nc1nnnn1CCO | n | n
CC1CC(C)CN(c2ccc(-n3cnnn3)cc2[N+](=O)[O-])C1 (stereo not given) | n | n
O=C(Nc1cccc2cccc(NC(=O)c3ccco3)c12)c1ccco1 | n | 25.1µM
